Compound activity from PubChem.
A selection: hits, their analogues and other compounds. The true share with any hit is near 18%.
VDR inh: Inhibitors of the vitamin D receptor (VDR): qHTS; Vitamin D3 receptor (Homo sapiens), P11473; VDR-SRC2-3 peptide fluorescence polarization, 2 h; Potency, µM, without a hit: max response, negative = inhibition, actives largely listed as inhibitors; 0.93% of 400,000 active
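Signal is fluorescence polarization, reporting how far test compounds block the interaction of VDR with the SRC2-3 coregulator peptide after a 2 h room-temperature incubation.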
KAT2A inh: qHTS Assay for Inhibitors of GCN5L2; GCN5L2 HAT assay, ThioGlo1 CoA-SH fluorescence; 0.21% of 390,000 active; AID 504327, 2011; Potency, µM (titrated, usually from 58.9 µM), without a hit: at the highest dose activity change, negative = inhibition, actives largely listed as inhibitors; Histone acetyltransferase KAT2A (Homo sapiens), Q92830
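Compounds, pin-transferred from DMSO stocks, meet 20nM GCN5L2 for 15 min before the reaction begins with H3(1-25) peptide (75uM) and acetyl-CoA (70uM). Thiol-reactive ThioGlo1 reports CoA release over 20 min at room temperature.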
PLK1 PBD inh: qHTS for Inhibitors of PLK1-PDB (polo-like kinase 1 - polo-box domain): Primary Screen. Potency, µM, inactives show max response, negative = inhibition, most hits filed as inhibitors. Serine/threonine-protein kinase PLK1 (Homo sapiens), P53350. AID 720504, 2013. Plk1 PBD binding of FITC phosphopeptide, fluorescence polarization. 2.8% of 360,000 active; also: series mostly up to about 57 µM; nearly all actives have a fitted effect of over 65% in size
TDP1 block: qHTS Assay for Inhibitors of Tyrosyl-DNA Phosphodiesterase (TDP1); recombinant TDP1, AlphaScreen DNA substrate cleavage; Potency, µM (series often up to 130 µM), inactives show at the highest dose activity change, negative = inhibition, most hits filed as inhibitors; 0.28% of 350,000 active; AID 485290, 2010; also: nearly all actives have a fitted effect of over 40% in size
Target sequence (Q9NUW8 whole entry, looked up): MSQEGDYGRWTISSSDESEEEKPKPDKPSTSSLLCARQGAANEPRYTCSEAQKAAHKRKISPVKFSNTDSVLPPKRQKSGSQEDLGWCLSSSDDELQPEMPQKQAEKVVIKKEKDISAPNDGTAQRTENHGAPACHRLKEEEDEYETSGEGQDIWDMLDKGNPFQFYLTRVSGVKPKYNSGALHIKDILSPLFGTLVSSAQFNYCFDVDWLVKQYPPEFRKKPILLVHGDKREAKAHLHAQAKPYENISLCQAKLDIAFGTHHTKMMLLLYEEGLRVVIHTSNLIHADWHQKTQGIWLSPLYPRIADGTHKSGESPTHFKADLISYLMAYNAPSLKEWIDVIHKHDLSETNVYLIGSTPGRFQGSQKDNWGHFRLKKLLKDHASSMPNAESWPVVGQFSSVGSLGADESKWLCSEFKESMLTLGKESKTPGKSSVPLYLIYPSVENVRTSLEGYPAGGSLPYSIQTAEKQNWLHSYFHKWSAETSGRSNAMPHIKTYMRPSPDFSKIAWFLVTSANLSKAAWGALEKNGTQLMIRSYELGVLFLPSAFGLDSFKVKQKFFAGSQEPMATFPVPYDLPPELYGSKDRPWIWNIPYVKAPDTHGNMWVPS
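E. coli-derived human Tdp1, 1 nM final. Cpd preinc 15 min RT; substrate 15 nM final, 5 min RT; AS bead mix 10 ug/ml final, 10 min RT. Signal loss = tyrosine-FITC cleavage. No-enzyme wells = max signal.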
TDP1 cell noCPT: qHTS for Inhibitors of human tyrosyl-DNA phosphodiesterase 1 (TDP1): qHTS in cells in absence of CPT. 15% of 420,000 active. Potency, µM (doses to about 46.2 µM), without a hit: top-dose activity change, negative = growth inhibition, actives largely listed as inhibitors. AID 686978, 2013. DT40 Tdp1-/- hTDP1 cells, no CPT, ATP luminescence, 48 h; also: nearly all actives have a fitted effect of over 55% in size
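Readout: luminescence from CellTiter-Glo after 30 min in the dark at RT. Cells: DT40 Tdp1-/- with stable hTDP1, 400/well. Exposure: compounds alone, ≥48 hr, 37 °C.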
DT40 TDP1 CPT: qHTS for Inhibitors of human tyrosyl-DNA phosphodiesterase 1 (TDP1): qHTS in cells in presence of CPT; 12% of 420,000 active; Potency, µM (series often up to 46.2 µM), inactives show top-dose activity change, negative = growth inhibition, usual class: inhibitors; chicken DT40 Tdp1-/-;hTDP1 cells + 20 nM CPT, ATP luminescence, 48 h; also: nearly all actives have a fitted effect of over 55% in size
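Cell growth measured by CellTiter-Glo luminescence after a minimum 48 h, 37 C compound exposure with 20 nM CPT in Tdp1-knockout DT40 cells stably expressing hTDP1, seeded 400/well; qHTS titration format.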
Numbers without * were called inactive; ? = inconclusive; . = not tested or not shown; [ ] = another dose, or the depositor's remark. Calls follow the shape of the dose curve; as a rule, active = well fitted curve in the direction sought with a large enough effect; inconclusive = small, poorly fitted or top-dose-only effect, or another doubt; inactive = no such curve, though single readings can be large; an effect the other way counts as inactive or inconclusive. % is scaled to controls: 0 for no effect and ±100 for the full control effect; potency is read from the fitted curve at half-maximal effect.

SMILES	VDR inh	KAT2A inh	PLK1 PBD inh	TDP1 block	TDP1 cell noCPT	DT40 TDP1 CPT
Cc1ccc(NC(=O)CNc2ccccc2N2CCCC2=O)cc1S(=O)(=O)N1CCCCC1	3%	-3%	-3%	3%	15µM*	16µM*
COc1cccc(C2c3c(-c4cc(Cl)c(C)cc4O)n[nH]c3C(=O)N2Cc2cccnc2)c1 (stereo not drawn)	-2%	-5%	-4%	4%	16µM*	?
CCc1c(C)nc2ncnn2c1NCCc1ccc(OC)c(OC)c1	13%	2%	-6%	0%	13µM*	15µM*
CC(NC(=O)c1cccs1)C(c1cccs1)N1CCN(c2ccccc2)CC1 (stereo not drawn)	16%	-11%	-5%	0%	-17%	-24%
CC(=O)NC(c1cccc(F)c1)c1nc(-c2cc3ccccc3o2)cs1 (stereo not drawn)	.	.	-6%	.	21µM*	?
CN(C(=O)C(C)(C)C)c1ccc(OCC(=O)N2CCc3ccccc3C2)cc1	12%	2%	-8%	.	16µM*	?
Cc1cccc(C)c1NC(=O)C(c1ccncc1)n1c(=O)c(-c2ccccc2)nc2ccccc21 (stereo not drawn)	.	.	-12%	.	?	-12%
C[C@H]1C(O)[C@@]23CCC4C5(C=[N+](CCO)C[C@]4(C)CCC5)C2C[C@@H]1C3 (stereo partly drawn)	5%	.	.	4%	-11%[9.04 µM]	-3%[9.04 µM]
CCCCCCOc1ccc(-c2ccc(C#N)cn2)cc1	11%	-4%	-3%	-3%	-20%	-26%
CCNc1ccc(C(=O)NN=C2CCCC2)cc1[N+](=O)[O-]	-14%	-20%	-5%	6%	-16%	17%
Cc1ccc(-n2ncc3c2CCCC3NC(=O)c2ccccc2N2CCOCC2)cc1C (stereo not drawn)	-12%	?	-2%	1%	?	16µM*
CCCCCCOc1ccc(C2C(=O)N(C3CCCCC3)CC(=O)N2C2CCCCC2)cc1 (stereo not drawn)	0%	-1%	.	8%	-2%	-4%
COc1ccc(Oc2nc(-c3ccncc3)nc3ccccc23)cc1	-4%	-9%	-1%	5%	?	-3%
NC(=O)c1c(NC(=O)C2CCCO2)sc2c1CCCC2 (stereo not drawn)	-28%	-14%	11µM*	1%	?	?
CC(C)(C)c1cc(NC(=O)C2(C)CCN2C(=O)C2(c3ccccc3)CC2)no1 (stereo not drawn)	.	.	-1%	.	21µM*	?
Cc1ccc(NS(=O)(=O)c2cc(Br)cnc2N)c(Cl)c1	-4%	-2%	-14%	5%	29%	-2%
CCN(CC)S(=O)(=O)c1ccc(/C=C/C(=O)Nc2cccc(F)c2)cc1	0%	-6%	5%	2%	21µM*	21µM*
O=C(Nc1nc2ccc(F)cc2s1)c1cccc(S(=O)(=O)N2CCc3ccccc32)c1	-21%	-6%	-6%	0%	?	-25%
CCOc1ccc(NC(=O)CC2C(=O)N(c3ccc(C)cc3)C(=O)N2C2CCCCC2)cc1 (stereo not drawn)	-6%	2%	.	-4%	?	18µM*
O=C(COc1ccc(Cl)cc1Br)NC1CC1	-7%	3%	-10%	0%	?	?
CCO[C@H]1OC(C(=O)N2CCN(C)CC2)=C[C@@H](c2ccc3c(c2)OCO3)[C@@H]1CCCO	4%	3%	-9%	5%	0%	-14%
Cc1ccc(S(=O)c2ccc(NC(=O)C3CC3)cc2C#N)cc1 (stereo not drawn)	71µM*	-12%	11µM*	-2%	23µM*	18µM*
CCOC(=O)NN1C(=O)c2ccccc2NC12CCCC2	-17%	-7%	1%	1%	-16%	3%
